Compound activity (PubChem)
NPC1 promoter act = NPC1 promoter activation. Huh7 NPC1 promoter luciferase reporter, 24 h. 320,000 compounds, 2.4% hits. Potency, µM (highest dose often 9.22 µM), inactives show top-dose activation, usual class: activators; note: % of control where 0% means no effect; nearly all actives have a fitted effect of over 60% in size
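Luminescence from an NPC1 promoter-driven luciferase reporter in stably transfected Huh7 cells was measured after 24 h compound treatment at 37 °C, followed by 10 min ambient incubation with luciferase detection reagent.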
FLuc counter = firefly luciferase modulation, counter-screen for miR-21 project. P08659. purified FLuc, Km substrates, luminescence inhibition. Potency, µM (doses to about 57.5 µM), without a hit: at the top dose activity change, negative = inhibition, usual class: inhibitors. 360,000 compounds, 6.9% hits. AID 588342;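 note: plate controls were vehicle for no effect and reference inhibitor for full effect; nearly all actives have a fitted effect of over 55% in size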
Target sequence (P08659 whole entry, looked up): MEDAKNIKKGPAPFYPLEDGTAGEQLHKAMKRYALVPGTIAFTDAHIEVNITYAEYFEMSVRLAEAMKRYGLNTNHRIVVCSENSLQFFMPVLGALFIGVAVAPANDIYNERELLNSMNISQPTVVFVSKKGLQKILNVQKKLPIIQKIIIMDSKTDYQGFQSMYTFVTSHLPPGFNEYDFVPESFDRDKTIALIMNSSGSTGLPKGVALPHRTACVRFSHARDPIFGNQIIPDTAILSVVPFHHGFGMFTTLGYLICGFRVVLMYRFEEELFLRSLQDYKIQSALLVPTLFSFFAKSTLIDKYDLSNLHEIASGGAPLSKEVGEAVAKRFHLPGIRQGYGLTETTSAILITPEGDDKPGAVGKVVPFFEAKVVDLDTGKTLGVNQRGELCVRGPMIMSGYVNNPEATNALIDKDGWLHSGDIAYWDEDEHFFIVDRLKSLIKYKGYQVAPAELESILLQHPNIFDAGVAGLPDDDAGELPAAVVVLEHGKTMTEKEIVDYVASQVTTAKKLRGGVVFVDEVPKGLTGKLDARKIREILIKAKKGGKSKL
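Biochemical qHTS of compounds, final roughly 60 µM downward over six points, against 10 nM purified firefly luciferase using Km concentrations of substrates (10 uM D-luciferin, 10 uM ATP) in Tris acetate pH 7.5 buffer; luminescence output.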
Rab9 promoter act = Rab9 promoter activation; Potency, µM (doses to about 9.22 µM), for inactives: at the highest dose activation, negative = inhibition, usual class: activators; AID 485297; 320,000 compounds, 2.8% hits; Huh7 Rab9 promoter-luciferase reporter, luminescence, 24 h; note: % of control where 0% means no effect; nearly all actives have a fitted effect of over 60% in size
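Steps: seed 1500 Huh7 Rab9-luc cells per well, rest 2 h at 37 °C; add compound in DMSO; incubate 24 h; add luciferase reagent, 10 min ambient; read luminescence.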
Luc counter = blocks Kinase-Glo luciferase, a counter-screen artifact; Q27757; AID 1379; Potency, µM (series often up to 38.3 µM), for the others: at the highest dose activity change, negative = inhibition, usual class: inhibitors; 200,000 compounds, 0.28% hits; Kinase-Glo luciferase, ATP luminescence, 8 min; note: % is set by controls: 0 for no effect and ±100 for the full control effect; nearly all actives have a fitted effect of over 60% in size
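Compounds were added to a substrate mix at pH 7.2 (50 mM imidazole, 10 uM ATP, within the enzyme's linear range), followed by Kinase-Glo detection reagent; luminescence was measured after 8 minutes at ambient temperature.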
SMN2 splice up = increases expression of the SMN2 splice variant; HEK293 SMN2-luciferase splicing reporter, luminescence, 30-36 h; Potency, µM (titrated, usually from 46.1 µM), inactives show at the top dose activity change, positive = activation, hits mostly activators; 210,000 compounds, 2.8% hits; AID 1458; note: % of control where 0% means no effect; nearly all actives have a fitted effect of over 55% in size
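HEK293 cells carry an SMN2 […]–luciferase reporter in which exon 7 inclusion puts luciferase in frame. Cells were plated 10-12 h before compound addition, then incubated 30-36 h at 37C. ONE-Glo luminescence was read; sodium butyrate at 4.5 mM final served as control.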
* hit, by the source's call; u = inconclusive; x = no result given. A selection: hits, their analogues and other compounds. The true share with any hit is near 7.3%. Calls come from the whole dose curve; as a rule, active = well fitted curve in the direction sought with a large enough effect; inconclusive = small, poorly fitted or top-dose-only effect, or another doubt; inactive = no such curve, though single readings can be large; an effect the other way counts as inactive or inconclusive. Potency is the fitted concentration of half-maximal effect.

SMILES	NPC1 promoter act	FLuc counter	Rab9 promoter act	Luc counter	SMN2 splice up
CCc1ccc(C(=O)CCC2CCCCC2=O)cc1 (configuration not stated)	u	12µM*	u	1%	-4%
CCOc1cccc2cc(-c3csc(NC(=O)CCC(=O)NCCCN4CCC(C)CC4)n3)c(=O)oc12	27%	17µM*	4µM*	-3%	8.9µM*
Cc1c(NC(=O)Nc2ccc(Cl)c(C(F)(F)F)c2)c(=O)n(-c2ccccc2)n1C	x	0%	x	x	-9%
Cn1ccc(C(=O)Nc2ccc(Br)cc2Br)n1	3.5µM*	3µM*	3.2µM*	-18%	5µM*
Cc1nc(N2CCOCC2)c2nc(-c3ccccc3)n(CCN3CCCC3)c2n1	x	x	x	-3%	-8%
O=C(Nc1cccc2nsnc12)c1cccnc1	0%	4%	1%	1%	-37%
COc1ccc(-c2nc(C#N)c(NCc3ccco3)o2)cc1	u	13µM*	u	3%	20µM*
Cc1ccc(C(=O)NCCn2ccc3ccccc32)cc1[N+](=O)[O-]	21%	-18%	21%	3%	u
COc1ccc(/C=N/Nc2nonc2N)cc1OC	0%	u	-6%	-7%	23%
O=C1/C(=C/c2cccnc2)CCc2c1[nH]c1ccccc21	27%	9.5µM*	3.2µM*	4%	x
COc1ccc(SCC(=O)c2cc(C)c(OC(=S)N(C)C)c(C)c2)cc1	27%	17µM*	u	0%	-12%
Cc1cc(SCC(=O)c2ccc(Cl)cc2)nc(=O)[nH]1	1.3µM*	4.8µM*	1.6µM*	x	x
N#CCCN(C(=O)COC(=O)CNC(=O)c1ccc(-c2ccccc2)cc1)c1ccc(F)cc1	-7%	24µM*	3%	x	x
CCOc1cc(S(=O)(=O)n2c(C)nc3ccccc32)ccc1F	1%	-1%	-9%	2%	-30%
CC1CC(C)CN(C(=O)c2cc3cc(Br)cc(Br)c3o2)C1 (configuration not stated)	15%	17µM*	17%	3%	11%
COc1ccc(CNC(=O)c2cccs2)cc1	3%	4%	1%	-6%	-3%
Cc1c(C(=O)NCc2ccc(Cl)cc2)oc2ccc3c(c12)C(=O)CC(C)(C)O3	x	u	x	x	26%
Cc1cc(C)c(NC(=O)CSc2nc(=O)[nH]c3c2CCCC3)c(C)c1	x	-2%	x	x	x
CC(C)Oc1ccc(CSc2ncn[nH]2)cc1	26%	15µM*	u	-9%	x
COc1ncc2nc(-c3ccc(F)cc3)c(=O)n(CCC#N)c2n1	x	x	x	-6%	-3%
COCCCNC(=O)c1sc2nc(C)c(C(=O)Nc3ccc(C)cc3C)c(-c3ccc(Br)cc3)c2c1N	x	-12%	x	x	-9%
O=C(CCc1ccccc1)Nc1nc2c(F)cc(F)cc2s1	u	17µM*	17%	x	x
CN(C)c1cccc(C(=O)Nc2ccc3nc4n(c(=O)c3c2)CCCCC4)c1	8%	13µM*	25%	-8%	-2%
COc1cccc2cc(-c3nc4ccccc4o3)c(=O)oc12	2%	2.7µM*	5%	-17%	25%
O=C(O)c1cccc(Nc2nc(-c3cc4ccccc4oc3=O)cs2)c1	2.8µM*	6µM*	u	x	x
SMILES	NPC1 promoter act	FLuc counter	Rab9 promoter act	Luc counter	SMN2 splice up
COc1ccc(-n2cc(CNCCc3cnc[nH]3)c(-c3cccc(F)c3)n2)cc1	-5%	19µM*	-21%	0%	-84%
O=C(O)c1cc(-c2ccccc2)nc2nc(N3CCCCC3)sc12	-2%	17µM*	0%	0%	5%
N#C/C(=C\c1ccc(-c2ccc(C(=O)O)cc2)o1)C(=O)Nc1ccccc1C(=O)O	x	13µM*	x	x	-5%
CC1=C(C(=O)Nc2cccnc2)C(c2ccc(F)cc2)n2nc(SCc3ccccc3)nc2N1 (configuration not stated)	x	2%	x	x	8%
Cc1ccc(/C=C/c2nc3ccccc3[nH]2)o1	0.71µM*	0.85µM*	0.45µM*	13µM*	4µM*
Cc1cc(C)cc(NS(=O)(=O)c2ccc(N3CCCCS3(=O)=O)cc2)c1	x	-10%	x	x	x
CCOC(=O)c1cnc2ccc(C)cc2c1Sc1ccc(F)cc1	10%	24µM*	19%	-2%	-7%
CC(C)(C)n1ncc2c(=O)n(Cc3cc(F)c(F)cc3Cl)cnc21	x	-1%	x	x	x
O=C(N/N=C/C1CC=CCC1)c1ccc(O)cc1O (configuration not stated)	-1%	19µM*	3%	-1%	4%
CCc1c(C)sc2c1CCN(C(=O)Nc1ccccc1Cl)C2c1ccc(OC)cc1 (configuration not stated)	x	-3%	x	x	x
O=C(CSc1nc2ccccc2nc1Cc1ccccc1)N1CCc2ccccc21	x	-1%	x	x	x
